# Source: PubChem (several laboratories)
# HSP90 inh = HSP90 inhibitors, primary screen, cell lysate, luminescence. Rabbit reticulocyte lysate, luciferase refolding luminescence, 3 h. Heat shock protein HSP 90 (rabbit reticulocyte lysate; luciferase refolding). inhibition, % at 5.6 µM. 0.91% of 290,000 active;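 active = inhibition above the screen-wide mean plus 3 SD, computed separately per campaign, cut at about 16% in these data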;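 also: 0% = DMSO wells and 100% = 60 µM geldanamycin wells; inhibitors lower the luminescence because luciferase stays unfolded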
# SENP6 inh = SENP6 protease inhibitors, primary screen, biochemical, luminescence, uHTS; Sentrin-specific protease 6 (Homo sapiens), Q9GZR1; AID 2599, 2010; Recombinant SENP6 catalytic domain, aminoluciferin luminescence; inhibition, % at 10 µM; 1.8% of 330,000 active;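 active = inhibition above about 50% at the single tested dose, limit read from the data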;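 also: plate controls were DMSO wells with enzyme for no effect and DMSO wells lacking enzyme for full effect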
# SENP8 block-1 = human SENP8 protease inhibitors, primary screen, biochemical, fluorescence, Nedd8 protein substrate, uHTS. Sentrin-specific protease 8 (Homo sapiens), Q96LD8. recombinant SENP8. inhibition, % at 20 µM. 0.64% of 360,000 active; in the data active = inhibition mostly above about 40%, no sharp cut-off; inactive = mostly below about 27%
# Target sequence (Q96LD8 whole entry, looked up): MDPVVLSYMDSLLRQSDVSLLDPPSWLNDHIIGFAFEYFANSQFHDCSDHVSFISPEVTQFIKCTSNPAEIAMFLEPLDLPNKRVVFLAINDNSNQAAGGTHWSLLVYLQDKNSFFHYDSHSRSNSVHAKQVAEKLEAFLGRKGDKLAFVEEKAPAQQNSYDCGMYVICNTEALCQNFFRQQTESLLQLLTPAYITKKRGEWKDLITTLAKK
# SENP8 block-2 = SENP8 protease inhibitors, primary screen, biochemical, luminescence; Sentrin-specific protease 8 (Homo sapiens), Q96LD8; purified SENP8, Z-RLRGG-aminoluciferin cleavage; inhibition, % at 10 µM; 1.2% of 330,000 active; AID 2540, 2010; in the data active = inhibition above about 50%
# SENP7 block = SENP7 protease inhibitors, primary screen, biochemical, luminescence, uHTS | Sentrin-specific protease 7 (Homo sapiens), Q9BQF6 | recombinant SENP7, Z-RLRGG-aminoluciferin luminescence, 40 min | inhibition, % at 5 µM | 1.5% of 330,000 active;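 active = inhibition above about 50% at the single test dose, limit read from the data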;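 also: plate controls were DMSO with enzyme for no effect and no enzyme buffer wells for full effect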
# Target sequence (Q9BQF6 706-1050 limits assumed): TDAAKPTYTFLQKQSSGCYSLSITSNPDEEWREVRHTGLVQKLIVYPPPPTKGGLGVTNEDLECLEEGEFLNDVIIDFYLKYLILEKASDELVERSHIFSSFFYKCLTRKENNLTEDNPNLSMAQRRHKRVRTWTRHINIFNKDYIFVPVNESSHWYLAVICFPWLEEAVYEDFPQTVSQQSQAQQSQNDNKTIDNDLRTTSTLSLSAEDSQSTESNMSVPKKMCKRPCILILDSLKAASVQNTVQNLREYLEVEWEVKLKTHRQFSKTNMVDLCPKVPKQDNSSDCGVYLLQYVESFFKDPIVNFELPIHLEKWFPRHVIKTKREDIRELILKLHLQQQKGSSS
# * hit, by the source's call; / = no result shown. An excerpt weighted towards active compounds, which were near 2.7% of everything screened.
SMILES,HSP90 inh,SENP6 inh,SENP8 block-1,SENP8 block-2,SENP7 block
COC(=O)c1scc2c(Oc3ccccc3)cc(C(F)(F)F)nc12,1,-29,/,-3,-10
COc1ccccc1OCc1nc2ccccc2[nH]1,0,38,10,13,21
COc1ccc(Cl)cc1S(=O)(=O)N1CCCC(C(=O)NCc2ccccn2)C1 (stereo not drawn),/,-4,7,13,-2
O=C(Nc1ccc2c(c1)OCO2)C1CCCN1C(=O)Nc1ccccc1F (stereo not drawn),2,-14,7,2,6
N#CC(C#N)=NNc1ccc(S(=O)(=O)N2CCCC2)cc1,-2,2,47*,-9,-3
O=C1O/C(=C/c2ccccc2)c2ccccc21,-6,59*,-29,22,27
COC(=O)/C(N=Nc1cccc(C(F)(F)F)c1)=C(\C)O,0,0,49*,-3,3
Cc1ccc(C(=O)c2coc3c2C(=O)C(=O)c2ccccc2-3)cc1,5,23,56*,3,-2
COc1cccc(-c2nc(N3CCCCC3C)c3ccccc3n2)c1O (stereo not drawn),2,-1,47*,0,9
O=c1c(C=NCCN2CCNCC2)c(-c2ccccc2)[nH]n1-c1ccc([N+](=O)[O-])cc1,-2,93*,/,90*,84*
CCSc1nnc(Cn2c(=O)sc3ccccc32)n1C,-5,5,4,8,-7
COc1ccc(CCNC(=O)C2CCCN(S(=O)(=O)c3cnc[nH]3)C2)cc1OC (stereo not drawn),3,-17,0,0,8
O=C(Cc1ccc(F)cc1)OCC(=O)c1cc2ccccc2o1,16*,-8,6,-4,6
Cc1c(CC(=O)O)c(=O)oc2cc(OCc3ccc(Br)cc3)ccc12,17*,17,-285,4,3
CCC1(c2ccc(Cl)cc2)NC(=O)N(CC(=O)NC2(C#N)CCCCC2)C1=O (stereo not drawn),/,7,3,12,-9
CCN(C[C@H]1N[C@@](CC)(C(=O)OC)[C@H]2C(=O)N(Cc3ccccc3)C(=O)[C@@H]12)S(=O)(=O)c1ccc(OC(F)(F)F)cc1,/,22,13,7,9
Cc1ccc(NC(=O)Nc2ccc(F)c(Cl)c2)cc1,1,0,24,1,34
COc1cc(C2Nc3cccc4cccc(c34)N2)cc(OC)c1O,-2,19,58*,8,98*
O=[N+]([O-])c1ccc2[nH]c(O)c(N=NC(=S)Nc3cccnc3)c2c1,3,-20,42*,-4,-7
O=C(Cn1cc(SCc2ccccc2Cl)c2ccccc21)N1CCOCC1,-1,75*,11,43,40
Cc1ccc(N=Nc2c(=O)[nH]n3c(C)cc(C)nc23)cc1,3,-15,49*,-10,-10
CC(=O)Nc1nc(C)c(-c2csc(Nc3ccccn3)n2)s1,0,87*,-306,74*,79*
COc1cccc(/C=N/Nc2ccc([N+](=O)[O-])cn2)c1O,11,90*,-28,84*,98*
CC1=C(Nc2ccc(C(=O)O)cc2)C(=O)c2ccccc2C1=O,15,16,27,2,-1
N#C/C(=N\Nc1cccc(C(F)(F)F)c1)C(=O)c1ccsc1,2,88*,36,64*,-1
SMILES,HSP90 inh,SENP6 inh,SENP8 block-1,SENP8 block-2,SENP7 block
COc1cc(C(=S)N2CCOCC2)ccc1OS(=O)(=O)c1ccc(C)cc1,-2,-24,13,4,2
CCN(CC)C(=O)c1ccccc1NC(=O)c1ccccc1,-3,-4,15,-1,-7
O=C1C=C(N2CCOCC2)c2ccccc2C1=O,11,90*,-150,94*,90*
Cc1ccc(S(=O)(=O)NCCC(=O)N2CCCCC2)cc1,0,/,/,/,/
Cc1ccc(NC(=O)c2cc(F)c(F)cc2Cl)nc1,-3,-14,4,-8,4
CN(C)/C=C1/C(=O)N(c2ccc([N+](=O)[O-])cc2)N=C1c1ccccc1,-6,101*,/,96*,97*
N/C(=N\OC(=O)/C=C/c1ccccc1)c1cccnc1,2,-27,7,-3,14
Nc1cc(N)c(OCC(F)(F)F)cc1OCC(F)(F)F,-1,11,85*,22,8
NC(=O)CC(NC(=O)Cc1cccc2ccccc12)c1ccc(NCC2CC2)c([N+](=O)[O-])c1 (stereo not drawn),/,-4,21,-9,7
O=C(c1cnn(-c2ccccc2)c1)c1ccccc1O,5,85*,7,81*,87*
CC1=NN(C(C#N)c2ccccc2O)C(C)(C)C1 (stereo not drawn),5,9,43*,-7,2
COC(=O)c1ccc(OCCOc2ccccc2)cc1,-3,22,14,-13,16
O=C(Nc1nc2ccsc2c(=O)s1)c1ccc(Cl)cc1,-4,95*,-113,94*,100*
Cc1cc(/C=N/NC(=O)c2ccoc2C)cc(C)c1O,/,/,-42,/,/
Cc1cc(C)nc(NC(=O)/C=C/c2ccccc2Cl)c1,-1,83*,3,-4,81*
Cc1ccc2c(c1)N=C(c1ccccc1)CC(C(Cl)Cl)=N2,12,74*,-171,53*,1
CC1CCN(c2nc3ccc(C(=O)N4CCN(Cc5ccc6c(c5)OCO6)CC4)cc3s2)CC1,58*,2,-1,1,-3
N=c1oc2ccccc2cc1C(=O)NC1CCCCCC1,16,47,-6,27,34
CCCC(=O)N1CCC1(C)C(=O)Nc1ccccc1-c1ccccc1 (stereo not drawn),/,/,13,/,/
Cc1ccc2c(c1)[C@H]1[C@H](CO2)[C@H](c2ccccc2)[C@]2(C)C(=O)N(Cc3ccccc3)CC(=O)N12,/,4,13,-5,7
COC(=O)c1sccc1NC(=O)/C=C/c1ccc(Cl)cc1,3,74*,-40,58*,95*
O=C1C(=O)c2c(ccc3ccccc23)-c2ccccc21,/,/,99*,/,/
Cc1cccc(-c2noc(CSc3ccccc3)n2)c1,-5,25,8,-12,12
O=C(/C=C/c1ccccc1)NCCSc1ccc(Cl)cc1,-5,-12,40*,-1,12
C/C(=N\NC(=O)c1cc2ccccc2cc1O)c1ccccn1,4,95*,-4,89*,72*
CCC1(CC)Cc2ccccc2C(Nc2c(C)n(C)n(-c3ccccc3)c2=O)=N1,2,-1,12,-2,5
Cc1ccc(NC(=O)c2ncn(CCCN(CCCn3cnc(C(=O)Nc4ccc(C)c(C)c4)n3)Cc3ccc4[nH]ccc4c3)n2)cc1C,/,/,-5,/,/
Cc1oc(-c2ccc(C(F)(F)F)cc2)nc1CN(Cc1ccccn1)C[C@@H]1CCC(=O)N1,0,2,-13,-7,2
CCOC(=O)/C=C(\C)Sc1cc(O)c2ccccc2c1O,16,/,48*,/,/
CC(=O)Oc1cc(O)c2c(=O)c(OC(C)=O)c(-c3ccc(OC(C)=O)c(OC(C)=O)c3)oc2c1,/,3,40*,8,-2
